Reference: paper PMC7862700, “An all-to-all approach to the identification of sequence-specific readers for epigenetic DNA modifications on cytosine”

Tests used:
Experiment in all cases: DAPPL (digital affinity profiling via proximity ligation, sequencing); 10 mM Tris-HCl pH 7.5, 50 mM NaCl, 1 mM DTT, 4% glycerol, room temperature, 30 min; GST-TFs on glutathione beads, 16-mer random dsDNA library, 0.1% formaldehyde crosslink after washing; high values mean tight binding
Settings in all cases: protein: recombinant; tags: N-terminal GST; dsDNA, one strand shown
ERF = target: T1, ERF (Homo sapiens, UniProt P50548 1-548)
T1 sequence: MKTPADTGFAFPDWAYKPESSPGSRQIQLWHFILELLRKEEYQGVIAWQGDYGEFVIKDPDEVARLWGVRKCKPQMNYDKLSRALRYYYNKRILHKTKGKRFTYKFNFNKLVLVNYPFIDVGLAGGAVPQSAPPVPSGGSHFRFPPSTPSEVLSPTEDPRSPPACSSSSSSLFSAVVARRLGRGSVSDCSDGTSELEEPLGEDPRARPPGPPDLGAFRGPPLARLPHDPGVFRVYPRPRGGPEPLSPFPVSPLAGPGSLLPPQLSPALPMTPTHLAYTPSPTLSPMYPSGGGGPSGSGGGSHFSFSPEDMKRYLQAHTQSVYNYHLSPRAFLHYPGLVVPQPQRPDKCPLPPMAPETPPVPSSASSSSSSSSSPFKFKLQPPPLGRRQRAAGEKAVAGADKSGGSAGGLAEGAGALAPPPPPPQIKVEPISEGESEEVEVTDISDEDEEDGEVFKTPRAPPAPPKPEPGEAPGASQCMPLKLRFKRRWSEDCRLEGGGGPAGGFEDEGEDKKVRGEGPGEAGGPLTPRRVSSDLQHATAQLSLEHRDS
In short: (§1)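 Yeast served to express human transcription factors as GST fusions, which were then captured on glutathione beads and labelled with DNA barcodes. Pooled with a tag-only sample, they were incubated with 200 nmole of a 16-mer random double-stranded DNA library for 30 min at room temperature in Tris/NaCl/DTT/glycerol buffer, washed, crosslinked with 0.1% formaldehyde, ligated by proximity, amplified by PCR and sequenced. Dividing each hexamer's read frequency for a factor by its frequency for the tag-only sample gives the binding signal.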

ETV3L = target: T2, ETV3L (Homo sapiens, UniProt Q6ZN32 1-361)
T2 sequence: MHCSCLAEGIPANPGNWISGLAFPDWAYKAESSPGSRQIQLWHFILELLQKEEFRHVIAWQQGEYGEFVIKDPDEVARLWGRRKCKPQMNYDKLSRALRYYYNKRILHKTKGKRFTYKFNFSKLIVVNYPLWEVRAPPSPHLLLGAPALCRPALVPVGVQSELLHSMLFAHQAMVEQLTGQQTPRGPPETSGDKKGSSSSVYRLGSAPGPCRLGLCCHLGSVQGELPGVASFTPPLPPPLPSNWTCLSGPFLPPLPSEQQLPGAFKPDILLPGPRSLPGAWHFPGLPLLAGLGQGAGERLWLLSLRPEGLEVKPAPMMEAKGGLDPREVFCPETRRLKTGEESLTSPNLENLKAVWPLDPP
In short: as §1

ETS2 = target: T3, ETS2 (Homo sapiens, UniProt P15036 1-469)
T3 sequence: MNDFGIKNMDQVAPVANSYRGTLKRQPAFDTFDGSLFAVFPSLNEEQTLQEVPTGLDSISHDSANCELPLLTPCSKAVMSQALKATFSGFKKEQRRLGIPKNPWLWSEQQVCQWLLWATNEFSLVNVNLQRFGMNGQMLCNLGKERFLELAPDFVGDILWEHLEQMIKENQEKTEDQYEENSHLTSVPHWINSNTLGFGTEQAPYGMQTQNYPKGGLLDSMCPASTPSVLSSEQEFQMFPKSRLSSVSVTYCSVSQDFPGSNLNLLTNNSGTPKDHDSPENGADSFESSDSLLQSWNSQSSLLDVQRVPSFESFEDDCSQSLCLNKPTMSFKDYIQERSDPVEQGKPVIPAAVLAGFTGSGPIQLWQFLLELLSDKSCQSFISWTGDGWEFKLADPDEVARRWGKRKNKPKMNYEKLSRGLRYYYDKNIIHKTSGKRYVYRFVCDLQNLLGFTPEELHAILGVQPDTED
In short: as §1

SPDEF = target: T4, SPDEF (Homo sapiens, UniProt O95238 1-335)
T4 sequence: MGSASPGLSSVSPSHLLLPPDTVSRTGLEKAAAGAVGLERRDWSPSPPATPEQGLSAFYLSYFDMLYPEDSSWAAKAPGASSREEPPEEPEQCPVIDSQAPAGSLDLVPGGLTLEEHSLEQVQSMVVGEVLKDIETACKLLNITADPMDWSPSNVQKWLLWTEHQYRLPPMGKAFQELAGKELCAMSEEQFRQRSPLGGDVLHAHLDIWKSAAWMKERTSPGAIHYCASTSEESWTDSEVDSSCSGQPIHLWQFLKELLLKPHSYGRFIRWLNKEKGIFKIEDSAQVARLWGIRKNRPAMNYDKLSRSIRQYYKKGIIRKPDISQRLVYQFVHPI
In short: as §1

ETV7 = target: T5, ETV7 (Homo sapiens, UniProt Q9Y603 1-341)
T5 sequence: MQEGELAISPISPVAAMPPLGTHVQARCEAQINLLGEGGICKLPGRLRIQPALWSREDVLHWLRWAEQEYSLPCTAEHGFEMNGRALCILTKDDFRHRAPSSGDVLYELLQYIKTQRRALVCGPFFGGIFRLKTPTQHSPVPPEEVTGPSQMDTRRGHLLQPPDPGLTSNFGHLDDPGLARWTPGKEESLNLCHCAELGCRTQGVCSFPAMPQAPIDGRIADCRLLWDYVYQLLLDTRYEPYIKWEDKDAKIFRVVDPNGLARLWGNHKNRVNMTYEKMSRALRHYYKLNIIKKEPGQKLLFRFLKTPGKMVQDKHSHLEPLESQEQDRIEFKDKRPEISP
In short: as §1

ELF5 = target: T6, ELF5 (Homo sapiens, UniProt Q9UKW6-2 1-255)
T6 sequence: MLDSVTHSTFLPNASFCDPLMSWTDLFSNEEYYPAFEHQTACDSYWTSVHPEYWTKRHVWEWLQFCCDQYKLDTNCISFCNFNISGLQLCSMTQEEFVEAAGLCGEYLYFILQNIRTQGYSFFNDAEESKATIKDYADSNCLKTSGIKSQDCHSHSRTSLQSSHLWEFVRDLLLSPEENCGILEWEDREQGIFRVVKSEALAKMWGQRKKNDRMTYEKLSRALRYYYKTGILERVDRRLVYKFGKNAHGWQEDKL
In short: as §1

ETV3 = target: T7, ETV3 (Homo sapiens, UniProt P41162-2 1-143)
T7 sequence: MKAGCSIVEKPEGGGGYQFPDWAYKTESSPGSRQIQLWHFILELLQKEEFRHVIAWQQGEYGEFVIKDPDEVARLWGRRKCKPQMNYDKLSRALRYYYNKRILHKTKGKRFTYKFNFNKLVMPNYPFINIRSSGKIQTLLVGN
In short: as §1

ETV6 = ETV6 (Homo sapiens, UniProt P41212 1-452)
Sequence of ETV6 (P41212 whole entry): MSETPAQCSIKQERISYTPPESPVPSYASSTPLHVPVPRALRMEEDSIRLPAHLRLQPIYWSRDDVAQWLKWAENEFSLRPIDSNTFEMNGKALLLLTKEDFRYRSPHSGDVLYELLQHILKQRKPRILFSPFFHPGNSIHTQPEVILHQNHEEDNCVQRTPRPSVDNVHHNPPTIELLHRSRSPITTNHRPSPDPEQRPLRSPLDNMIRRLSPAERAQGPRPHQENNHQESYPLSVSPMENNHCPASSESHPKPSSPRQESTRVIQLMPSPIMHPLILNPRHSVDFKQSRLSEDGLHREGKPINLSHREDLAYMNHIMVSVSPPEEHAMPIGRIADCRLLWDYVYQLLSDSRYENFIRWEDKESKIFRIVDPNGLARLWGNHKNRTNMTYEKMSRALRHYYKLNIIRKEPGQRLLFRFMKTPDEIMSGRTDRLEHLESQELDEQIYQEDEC
In short: as §1

Row | Sequence | binding signal (ERF) | binding signal (ETV3L) | binding signal (ETS2) | binding signal (SPDEF) | binding signal (ETV7) | binding signal (ELF5) | binding signal (ETV3) | binding signal (ETV6)
1 | ATCCGG | 2.34 fold enrichment (6-mer frequency, TF over GST control) | 2.49 fold enrichment (6-mer frequency, TF over GST control) | 2.66 fold enrichment (6-mer frequency, TF over GST control) | 4.67 fold enrichment (6-mer frequency, TF over GST control) | 2.25 fold enrichment (6-mer frequency, TF over GST control) | 3.06 fold enrichment (6-mer frequency, TF over GST control) | 2.9 fold enrichment (6-mer frequency, TF over GST control) | 2.37 fold enrichment (6-mer frequency, TF over GST control)
2 | ATCCGC | 1.71 fold enrichment (6-mer frequency, TF over GST control) | 1.84 fold enrichment (6-mer frequency, TF over GST control) | 1.89 fold enrichment (6-mer frequency, TF over GST control) | 2.36 fold enrichment (6-mer frequency, TF over GST control) | 1.79 fold enrichment (6-mer frequency, TF over GST control) | 2.26 fold enrichment (6-mer frequency, TF over GST control) | 1.92 fold enrichment (6-mer frequency, TF over GST control) | 1.66 fold enrichment (6-mer frequency, TF over GST control)
3 | GCTCGC | 1.36 fold enrichment (6-mer frequency, TF over GST control) | 1.35 fold enrichment (6-mer frequency, TF over GST control) | 1.45 fold enrichment (6-mer frequency, TF over GST control) | 1.29 fold enrichment (6-mer frequency, TF over GST control) | 1.21 fold enrichment (6-mer frequency, TF over GST control) | 1.31 fold enrichment (6-mer frequency, TF over GST control) | 1.35 fold enrichment (6-mer frequency, TF over GST control) | 1.35 fold enrichment (6-mer frequency, TF over GST control)
4 | TTGTAT | 1.28 fold enrichment (6-mer frequency, TF over GST control) | 1.37 fold enrichment (6-mer frequency, TF over GST control) | 1.4 fold enrichment (6-mer frequency, TF over GST control) | 1.41 fold enrichment (6-mer frequency, TF over GST control) | 1.21 fold enrichment (6-mer frequency, TF over GST control) | 1.35 fold enrichment (6-mer frequency, TF over GST control) | 1.41 fold enrichment (6-mer frequency, TF over GST control) | 1.25 fold enrichment (6-mer frequency, TF over GST control)
5 | CTAATG | 1.2 fold enrichment (6-mer frequency, TF over GST control) | 1.17 fold enrichment (6-mer frequency, TF over GST control) | 1.25 fold enrichment (6-mer frequency, TF over GST control) | 1.11 fold enrichment (6-mer frequency, TF over GST control) | 1.3 fold enrichment (6-mer frequency, TF over GST control) | 1.23 fold enrichment (6-mer frequency, TF over GST control) | 1.16 fold enrichment (6-mer frequency, TF over GST control) | 1.3 fold enrichment (6-mer frequency, TF over GST control)
6 | ACCAAT | 1.32 fold enrichment (6-mer frequency, TF over GST control) | 1.28 fold enrichment (6-mer frequency, TF over GST control) | 1.39 fold enrichment (6-mer frequency, TF over GST control) | 1.24 fold enrichment (6-mer frequency, TF over GST control) | 1.29 fold enrichment (6-mer frequency, TF over GST control) | 1.23 fold enrichment (6-mer frequency, TF over GST control) | 1.29 fold enrichment (6-mer frequency, TF over GST control) | 1.34 fold enrichment (6-mer frequency, TF over GST control)
7 | TATCAT | 1.14 fold enrichment (6-mer frequency, TF over GST control) | 1.21 fold enrichment (6-mer frequency, TF over GST control) | 1.13 fold enrichment (6-mer frequency, TF over GST control) | 1.09 fold enrichment (6-mer frequency, TF over GST control) | 1.1 fold enrichment (6-mer frequency, TF over GST control) | 1.15 fold enrichment (6-mer frequency, TF over GST control) | 1.21 fold enrichment (6-mer frequency, TF over GST control) | 1.05 fold enrichment (6-mer frequency, TF over GST control)
8 | CTGCTA | 1.49 fold enrichment (6-mer frequency, TF over GST control) | 1.38 fold enrichment (6-mer frequency, TF over GST control) | 1.49 fold enrichment (6-mer frequency, TF over GST control) | 1.4 fold enrichment (6-mer frequency, TF over GST control) | 1.5 fold enrichment (6-mer frequency, TF over GST control) | 1.43 fold enrichment (6-mer frequency, TF over GST control) | 1.39 fold enrichment (6-mer frequency, TF over GST control) | 1.39 fold enrichment (6-mer frequency, TF over GST control)
